Measured values taken from the supplement of paper PMC6953052.
Where “and” joins values, the source holds several entries; their conditions need not be identical. Identical values can stand only once. ± gives the standard deviation of the averaged measurements. In all, about 1,700 compounds were measured (“fraction of GFP-LC3-positive cells (≥5 vesicles/cell)”: median about 0.058, highest 2% from about 0.59 on). The list comes from a sample in which the highest values are over-represented; it also holds similar structures and randomly drawn compounds.

The compounds below were run on CbCln3 +/+ GFP-LC3 cerebellar neuronal cells (assay: fraction of GFP-LC3-positive cells (≥5 vesicles/cell); higher = more autophagosome accumulation).
Procedure, shortened: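 Compound (~50 nL in DMSO) was pin-transferred in duplicate onto wild-type or mutant CbCln3 cerebellar cells stably expressing GFP-LC3, seeded at 2 × 10^3/well in 384-well plates, for 24 h at 33 °C. After fixation in 3.2% PFA, three fields per well were imaged at 10×. The value reported is the duplicate average of the fraction of cells meeting a vesicle-count threshold, with CellProfiler counting GFP-LC3 vesicles per cell and out-of-focus images excluded. Cells met the threshold at 5 or more vesicles.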

Row | Structure (SMILES) | fraction of GFP-LC3-positive cells
1 | COc1ccc2c(c1)c(CC(=O)N1CCOCC1)c(C)n2C(=O)c1ccc(Cl)cc1 | 0.0513 ± 0.01
2 | CCCCCCCCCCCCCCCCC(=O)O [Heptadecanoic acid] | 0.0793
3 | C[N+](C)(C)CCOC(N)=O.[Cl-] [Carbachol] | 0.0698
4 | Cn1cc(C2=C(c3cn(CCCSC(=N)N)c4ccccc34)C(=O)NC2=O)c2ccccc21 | 0.845 ± 0.071
5 | CN(C)CCCn1cc(C2=C(c3c[nH]c4ccccc34)C(=O)NC2=O)c2ccccc21 | 0.0883 and 0.0921
6 | COc1ccc(CCN(C)CCCC(C#N)(c2ccc(OC)c(OC)c2)C(C)C)cc1OC.Cl (stereo unspecified) [Verapamyl hydrochloride] | 0.0534
7 | COC(=O)[C@H]1[C@H]2C[C@H]3c4[nH]c5ccccc5c4CCN3C[C@@H]2CC[C@@H]1O.Cl [Corynanthine hydrochloride] | 0.0351
8 | NC(=O)c1ncn([C@@H]2O[C@H](CO)[C@@H](O)[C@H]2O)n1 [Ribavirin] | 0.033
9 | Nc1ncn(C2O[C@H](CO)[C@@H](O)[C@H]2O)c(=O)n1 (stereo partly specified) [Azacytidine-5] | 0.745
10 | Nc1nc(S)c2ncn([C@@H]3O[C@H](CO)[C@@H](O)[C@H]3O)c2n1 [Thioguanosine] | 0.131
11 | C[C@]12CCC(=O)C=C1CC[C@@H]1[C@@H]2[C@@H](O)C[C@@]2(C)[C@H]1CC[C@]2(O)C(=O)CO [Hydrocortisone base] | 0.049
12 | C[C@@H](N)[C@H]1CC[C@H](C(=O)Nc2ccncc2)CC1 | 0.074
13 | CNCCC=C1c2ccccc2CCc2ccccc21.Cl [Nortriptyline hydrochloride] | 0.0533
14 | Cc1nccn1CC1CCc2c(c3ccccc3n2C)C1=O.Cl (stereo unspecified) [Ondansetron Hydrochloride] | 0.03
15 | CCCCCCCCCCCCCCCCCCCCCCC(=O)O [Tricosanoic acid] | 0.0481
16 | Cc1cc(CC(=O)[O-])n(C)c1C(=O)c1ccc(Cl)cc1.[Na+] [Zomepirac sodium salt] | 0.0585
17 | CC(COc1ccccc1)N(CCCl)Cc1ccccc1.Cl (stereo unspecified) [Phenoxybenzamine hydrochloride] | 0.139
18 | Cc1cc(C(C)(C)C)cc(C)c1CC1=NCCN1.Cl [Xylometazoline hydrochloride] | 0.0933
19 | Cc1ccc(Cl)c(Nc2ccccc2C(=O)[O-])c1Cl.O.[Na+] [Meclofenamic acid sodium salt monohydrate] | 0.0498
20 | CCCC[C@@H](C)/C=C(C)/C=C(\C)C(=O)NC1=C[C@@](O)(/C=C/C=C/C=C/C(=O)NC2=C(O)CCC2=O)[C@@H]2O[C@@H]2C1=O [manumycin A] | 0.695
21 | COc1ccccc1OCC(O)COC(N)=O (stereo unspecified) [Methocarbamol] | 0.0551
22 | COc1cc(C(=O)OCCCN2CCCN(CCCOC(=O)c3cc(OC)c(OC)c(OC)c3)CC2)cc(OC)c1OC.Cl.Cl [Dilazep dihydrochloride] | 0.0467
23 | COc1cc(/C=C/C(=O)N2CCC=CC2=O)cc(OC)c1OC [Piperlongumine] | 0.781
24 | COC(=O)[C@H]1[C@H]2C[C@@H]3c4[nH]c5cc(OC)ccc5c4CCN3C[C@H]2C[C@@H](OC(=O)/C=C/c2cc(OC)c(OC)c(OC)c2)[C@@H]1OC [Rescinnamin] | 0.134
25 | COc1ccc2c(c1OC)C(=O)O[C@@H]2[C@H]1c2c(cc3c(c2OC)OCO3)CCN1C [Noscapine] | 0.0895
26 | COC(=O)/C=C/c1cc(O)ccc1O | 0.852

Row | Structure (SMILES) | fraction of GFP-LC3-positive cells
27 | Oc1cc(O)cc(/C=C/c2ccc(O)c(O)c2)c1 [Piceatannol] | 0.357
28 | COc1ccc(C(=O)c2ccccc2)c(O)c1 [Oxybenzone] | 0.0797
29 | Oc1cc(O)cc(/C=C/c2ccc(O)c(O)c2)c1 | 0.173
30 | CCCCCCCC/C=C\CCCCCCCCOC[C@H](COP(=O)([O-])OCC[N+](C)(C)C)OC(C)=O | 0.0408 ± 0.0017
31 | C[n+]1cccc(C(=O)[O-])c1 [Trigonelline] | 0.042
32 | Cn1cnc2c(NCc3ccccc3)nc(NCCO)nc21 [olomoucine] | 0.058
33 | Cn1cnc2c(NCc3ccccc3)nc(NCCO)nc21 | 0.0719
34 | O.O.O=c1c(O)c(-c2ccc(O)c(O)c2)oc2cc(O)cc(O)c12 [Quercetine dihydrate] | 0.0843
35 | CC(=O)N[C@@H](CC(C)C)C(=O)N[C@@H](CC(C)C)C(=O)N[C@H](C=O)CCCNC(=N)N [Leupeptin] | 0.0499
36 | CCCC[C@@H](C=O)NC(=O)[C@H](CC(C)C)NC(=O)[C@H](CC(C)C)NC(C)=O | 0.926
37 | CSCC[C@@H](C=O)NC(=O)[C@H](CC(C)C)NC(=O)[C@H](CC(C)C)NC(C)=O | 0.0674
38 | Nc1ccn([C@H]2CC[C@@H](CO)O2)c(=O)n1 [Zalcitabine] | 0.11
39 | O=C1C=CC(=O)c2c1ccc1c2ccc2ccccc21 [Chrysene-1,4-quinone] | 0.597
40 | O=C1CCc2c(ccc3ccccc23)O1 [Splitomycin] | 0.0416
41 | CCCCCCCCCCC(=O)O [Undecanoic acid] | 0.0729
42 | CC(=O)Oc1cc(C(C)C)c(OCCN(C)C)cc1C.Cl [Moxisylyte hydrochoride] | 0.0756
43 | CS(=O)(=O)c1ccc([C@@H](O)[C@@H](CO)NC(=O)C(Cl)Cl)cc1 [Thiamphenicol] | 0.0366
44 | COc1ccc(CC(N)C(=O)N[C@H]2[C@@H](O)[C@H](n3cnc4c(N(C)C)ncnc43)O[C@@H]2CO)cc1 (stereo partly specified) [puromycin] | 0.276
45 | N=C(N)N1CCc2ccccc2C1.N=C(N)N1CCc2ccccc2C1.O=S(=O)(O)O [Debrisoquin sulfate] | 0.0501
46 | C/C=C(/C(=C/C)c1ccc(O)cc1)c1ccc(O)cc1 [Dienestrol] | 0.14
47 | CCCCC/C=C/C/C=C/CCCCCCCCCCC(=O)O [12(Z), 15(Z)-Heneicosadienoic acid] | 0.0338
48 | NC(CO)(CO)CO.O=C(c1ccccc1)c1ccc2n1CCC2C(=O)O (stereo unspecified) [Ketorolac tromethamine] | 0.0452
49 | CC(C)(C)NCC(O)COc1cccc2c1CC(O)C(O)C2 (stereo unspecified) [Nadolol] | 0.0452
50 | O=C(O)c1ccccc1Nc1ccccc1 | 0.0543
51 | N#CC(=C(/N)Sc1ccccc1N)/C(C#N)=C(\N)Sc1ccccc1N | 0.0648 and 0.109
